Most compounds without a hit are left out; they make up all but 7.3% or so of the library.
Vaccinia mCherry = inhibitors of vaccinia virus infection (mCherry reporter signal) | Potency, µM (series often up to 36.5 µM), usual class: inhibitors | 310,000 compounds, 0.63% hits | Vaccinia virus mCherry reporter infection, fluorescence; calls by dose curve; tested in A549 cells; further: nearly all actives have a fitted effect of over 35% in size
Vaccinia Venus = vaccinia inhibition (Venus reporter); Vaccinia virus Venus reporter expression, fluorescence; Potency, µM (top dose mostly 36.5 µM), most hits filed as inhibitors; 330,000 compounds, 0.46% hits; calls by dose curve; tested in A549 cells; further: nearly all actives have a fitted effect of over 30% in size
FMDV inh = blocks foot and mouth disease virus; AID 1159524; 410,000 compounds, 1.2% hits; Potency, µM (doses to about 57.9 µM), hits mostly inhibitors; FMDV antiviral cell-based qHTS; calls by dose curve; tested in HEK293T cells; further: read-out not given here; nearly all actives have a fitted effect of over 45% in size
HCV inhibitor = blocks hepatitis C virus. Huh7.5.1 HCVcc-Cre infection, luciferase reporter, 44 h. Potency, µM (highest dose often 41.8 µM), usual class: inhibitors. 340,000 compounds, 3.4% hits; active means well fitted inhibition curve with a large enough effect; inconclusive means small, poorly fitted or top-dose-only effect, or another doubt; inactive means no such curve, though single readings can be large or run the other way
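A cell-based infection assay in which seeded cells (1,000 per well) receive test compound after 4 h, are inoculated with HCVcc-Cre at approximately 0.5 moi, and are incubated 44 h before luminescence detection.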
HCMV antiviral = human cytomegalovirus inhibition. HFF cells, HCMV-luciferase reporter, 72 h; active compounds read low. 410,000 compounds, 4.5% hits. AID 1259415. activity change, negative = inhibition, % at 57.5 µM; in the data active means activity change below about -60%; inconclusive means no clear call, values can overlap the other calls; inactive means above about -39%
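Inhibition of viral replication was scored as loss of reporter luminescence in HFFs infected with HCMV-luciferase (MOI 1 PFU/cell) for 72 h; compounds tested at 2 doses, normalized to buffer and Salinomycin controls.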
Numbers stand for hits; n = inactive; u = inconclusive; x = not tested or not shown; + = active, no number; ! = not active in a repeat; [ ] = remark or other dose.

SMILES	Vaccinia mCherry	Vaccinia Venus	FMDV inh	HCV inhibitor	HCMV antiviral
CCOc1ccccc1NC(=O)C(NS(=O)(=O)c1ccc2c(c1)CCC(=O)N2)c1ccccc1 (centres undefined)	n	n	n	x	n
Cc1cc(C)nc(SCc2ccc(C(=O)N/N=C/c3cccc(O)c3O)cc2)n1	8.91µM	u	n	12.6µM	-98.8
Cc1cc(C)c2sc(N(CCCN(C)C)C(=O)c3ccc(S(=O)(=O)N(C)C4CCCCC4)cc3)nc2c1	14µM	13µM	u	10µM	n
CC1CCCCN1C(=O)c1cc2nc(-c3ccccc3)cc(-c3ccccc3)n2n1 (centres undefined)	u	u	n	11µM	n
O=C(NC(Cc1c[nH]c2ccccc12)C(=O)Nc1ccc(F)c([N+](=O)[O-])c1)c1cccs1 (centres undefined)	2.51µM	n	n	u	-87.5
Cc1ccc(C(=O)Nc2ccc(F)cc2)cc1NC1=NC2CS(=O)(=O)CC2S1 (centres undefined)	n	n	n	n	-101.3
Cc1ccc(S(=O)(=O)Nc2ccc3c(c2)C(=O)N([C@H](C)CO)C[C@H](C)[C@@H](CN(C)C(=O)Nc2ccc(C(F)(F)F)cc2)O3)cc1	n	n	n	13µM	n
Clc1ccc(Cn2cc(/C=N/n3cnnc3)c3ccccc32)cc1	x	u	u	10µM	n
O=C(O)c1cccc(N/N=C/c2ccc(-c3ccccc3)cc2)c1	n	n	14µM	n	n
CCOC(=O)C1=C(O)CCn2c1nc1ccccc12	x	x	n	n	-107
CNS(=O)(=O)c1cn(CC(=O)Nc2cccc(C(F)(F)F)c2)cc1S(=O)(=O)NC	n	n	n	x	+
O=C(C[n+]1cc(-c2ccc(Cl)cc2)n2c1CCCCC2)c1ccccc1	n	n	n	n	n
O=C(NCCc1cccs1)c1ccc(Cn2c(SCc3cccc(F)c3)nc3cccnc32)cc1	n	n	n	x	n
CC(C)CCCCCCCCCCCCC(=O)NCC(=O)NC1C(C)OC(Nc2ncnc3nc[nH]c23)C(O)C1O (centres undefined)	u	2µM	u	1µM	-96
O=C(N/N=C/c1cccnc1)C1CC1(c1ccccc1)c1ccccc1 (centres undefined)	n	n	n	u	-67
CCN(CC)CCCNc1nc2ccccc2c2nc(-c3ccncc3)nn12	u	11µM	n	u	u
COc1cc(CC(=O)OCC(=O)Nc2sccc2C(N)=O)cc(OC)c1OC	n	n	u	10µM	n
Cc1cc(C)nc(SCc2ccc(C(=O)N/N=C/c3ccc(C(=O)O)cc3)cc2)n1	n	n	n	n	n
Cc1cn([C@H]2C[C@H](O)[C@@H](/C=C/C(=O)NCCN3CCOCC3)O2)c(=O)[nH]c1=O	n	n	n	x	n
CC(C)(C)c1ccc(C(=O)Nc2ccc(S(=O)(=O)Nc3cnc4ccccc4n3)cc2)cc1	n	n	n	n	-70
COc1ccccc1NS(=O)(=O)c1cccc(C(=O)NC2CCN(Cc3ccccc3)CC2)c1	u	n	u	u	x
COc1ccc(-c2oc3ccc(-c4cc(OC)c(OC)c(OC)c4)cc3c2C(=O)c2ccc(OC)nc2)cc1	n	n	n	n	-99
Cc1cc(C)n2nc(C(=O)OCC(=O)NC(=O)c3ccccc3)nc2n1	n	n	n	n	n
Cc1ccc(CN2CCC2(C)C(=O)NC2CCc3ccccc32)cc1 (centres undefined)	n	n	n	x	n
COc1cc(OC)c(Nc2ncnc3onc(-c4cccc(Cl)c4)c23)cc1Cl	n	n	n	x	n
SMILES	Vaccinia mCherry	Vaccinia Venus	FMDV inh	HCV inhibitor	HCMV antiviral
O=C(N/N=C/c1[nH]c2ccccc2c1Cl)c1cccc(Br)c1	n	n	n	7.1µM	n
C/C(N)=C(/C#N)C(=O)CSc1nnc(Nc2c(C)cccc2C)s1	n	n	n	n	-67.1!
O=S(=O)(Cc1cc(Cl)nc(-c2ccncc2)n1)c1ccccc1	n	n	n	u	-66
O=[N+]([O-])c1ccc(/C=N/n2cnc3ccccc32)s1	5µM	6.3µM	n	u	n
c1ccc2sc(N3CCN(Cc4nnnn4CC4CCCO4)CC3)nc2c1 (centres undefined)	x	x	u	n	n
Cc1ccc(SCc2cc(=O)[nH]c(Nc3nc(C)c4ccc(C)cc4n3)n2)cc1	n	n	u	n	n
COCCCN1C(=O)C(CC(=O)NCCCCc2ccccc2)CC(C(=O)N(C(C)C)C(C)C)=C1C (centres undefined)	n	n	n	x	n
NNC(=O)c1cc2c(N3CCC(Cc4ccccc4)CC3)ncnc2s1	n	n	14.1µM	u	u
COc1ccccc1N(C)S(=O)(=O)c1ccc(C(=O)Nc2nc(C)cs2)cc1	x	x	28.2µM	u	n
COCC(C)NC(=O)CSc1nc(-c2ccccc2)c(-c2ccccc2)o1 (centres undefined)	n	n	x	u	-67
COc1ccc(NC(=O)CSc2ccc3c4c(cccc24)C(=O)c2ccccc2-3)cc1	x	x	n	u	u
CCc1ccccc1N(C)C(=O)Cn1cnc2sc(C)c(S(=O)(=O)N3CCC(C)CC3)c2c1=O	n	n	n	x	n
CCN(CC)CCN(C(=O)c1ccco1)c1nc2cc(C)cc(C)c2s1	n	n	n	x	n
Cc1nc2c(-c3ccc(F)cc3)c(C)nn2c(C)c1CCC(=O)Nc1ccccc1	x	x	u	u	n
CC[n+]1c(C)sc2c3ccsc3ccc21	n	n	n	n	n
COC(=O)c1cc2c(ccn2-c2ccc(F)cc2)n1C(C)C	x	x	n	n	n
C=CC[C@]12C=C(OC)C(=O)C(OC)=C1O[C@@H](c1ccc3c(c1)OCO3)[C@H]2C	n	n	n	u	n
Cc1cc(C)cc(NC(=O)CN2CCC(NC(=O)c3cccc(F)c3)CC2)c1	n	u	n	n	n
CCOC(=O)c1c(NC(=O)CN2CCCCC2)sc2c1CCN(C(=O)OCC)C2	u	n	x	10µM	-60.0
O=C(NNC(=O)C1CCN(Cc2ccccc2)CC1)c1cccc(Cl)c1	x	n	n	10µM	n
CC(=O)Nc1ccc(NC(=O)c2sc(-c3ccccc3)nc2C)cc1	n	n	n	u	n
O=c1c2sc3ccccc3c2n(Cc2ccc(F)cc2)c(=O)n1Cc1ccccc1	n	n	n	x	n
O=C(c1ccncc1)N1CCC[C@@]2(CCN(C(c3ccccc3)c3ccccc3)C2)C1	x	x	n	x	x
CC(=O)Nc1ccc(NC(=O)c2ccc3c(c2)N(Cc2cccc(Cl)c2)C(=O)c2ccccc2S3=O)cc1 (centres undefined)	n	n	n	x	-94.5
COc1ccc(N2CC(O)(c3ccc(C)cc3)[N+]3=C2CCCC3)cc1 (centres undefined)	n	n	n	n	n
SMILES	Vaccinia mCherry	Vaccinia Venus	FMDV inh	HCV inhibitor	HCMV antiviral
COc1cc2c(cc1NC(=O)CSc1ccc(C)cc1)oc1ccccc12	x	x	n	10µM	n
CCN(CC)CCN(C(=O)c1c(F)cccc1F)c1nc2cc(C)cc(C)c2s1	x	x	n	10µM	n
COc1cccc(CNC(=O)c2[nH]c3cc(C)ccc3c2Sc2ccccc2)c1	u	u	n	x	-63
OCCCNc1nc(-c2ccc(Cl)cc2)nc2ccccc12	x	x	n	13µM	n
CCN1/C(=C2\SC(=S)N(Cc3ccccc3)C2=O)Sc2ccccc21	n	n	n	n	n
CCN(c1ccccc1)c1ncnc2c1cnn2-c1ccc(C)cc1C	n	n	n	x	n
CCn1nc(C(=O)NNS(=O)(=O)c2ccc(C)cc2)c2ccccc2c1=O	n	n	n	n	n

Screening results as filed in PubChem.
